One assay relates to AAK1. Conditions: concentration: 1 μM, replicates: in singlicate; n = 1.
For another assay, the system named is ABL1-nonphosphorylated. The note with it: concentration: 1 μM, replicates: in singlicate; n = 1.
The subject of the next assay is ABL1-phosphorylated. The note with it: concentration: 1 μM, replicates: in singlicate; n = 1.
The next assay has as its system ABL2. Conditions: concentration: 1 μM, replicates: in singlicate; n = 1.
The next assay concerns ACVR1B. The note with it: concentration: 1 μM, replicates: in singlicate; n = 1.
Another assay deals with ACVR1. Conditions: concentration: 1 μM, replicates: in singlicate; n = 1.
A further assay deals with ACVR2A. The note with it: concentration: 1 μM, replicates: in singlicate; n = 1.
A further assay relates to ACVR2B. The note with it: concentration: 1 μM, replicates: in singlicate; n = 1.
Another assay concerns ACVRL1. Conditions: concentration: 1 μM, replicates: in singlicate; n = 1.
The subject of another assay is T1, ADCK3.
T1 construct: gene CABC1
Conditions: concentration: 1 μM, replicates: in singlicate; n = 1.

The next assay concerns ADCK4. Conditions: concentration: 1 μM, replicates: in singlicate; n = 1.
In the next assay the test system is AKT1. The note with it: concentration: 1 μM, replicates: in singlicate; n = 1.
The next assay deals with AKT2. The note with it: n = 1.
The next assay has as its system AKT3. Conditions: concentration: 1 μM, replicates: in singlicate; n = 1.
The subject of another assay is ALK. Conditions: concentration: 1 μM, replicates: in singlicate; n = 1.
Another assay relates to T2, AMPK-alpha1.
T2 construct: gene PRKAA1
The note with it: concentration: 1 μM, replicates: in singlicate; n = 1.

The subject of a further assay is T3, AMPK-alpha2.
T3 construct: gene PRKAA2
Conditions: concentration: 1 μM, replicates: in singlicate; n = 1.

The next assay deals with ANKK1. Conditions: concentration: 1 μM, replicates: in singlicate; n = 1.
The subject of the next assay is T4, ARK5.
T4 construct: gene NUAK1
The note with it: concentration: 1 μM, replicates: in singlicate; n = 1.

A further assay has as its system T5, ASK1.
T5 construct: gene MAP3K5
The note with it: concentration: 1 μM, replicates: in singlicate; n = 1.

Where [1] appears, read: concentration: 1 μM, replicates: in singlicate.

Structures are written as SMILES. Where two headings read alike, the source gives them in different places.

The values below come from PMC5540273 (PLoS ONE, 2017).
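Further: KINOMEscan kinase panel screen.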

As for `CCc1ccc(-c2ccc3c(c2)-c2c(cnn2C)S(=O)(=O)N3C)cc1`, the “%Inh” value is 0% in the assay with AAK1; 7% in the assay with ABL1-nonphosphorylated; 0% in the assay with ABL1-phosphorylated; 0% in the assay on ABL2; 14% with ACVR1B; 0% in the assay with ACVR1. The “%Inh” value stood at 5% with ACVR2A; 0% with ACVR2B; 17% in the assay on ACVRL1; 0% in the assay on ADCK3; 0% with ADCK4; 0% in the assay with AKT1. In addition, the “%Inh” value with AKT2 (setting [1]), in the assay on AKT3, in the assay with ALK, in the assay on AMPK-alpha1, with AMPK-alpha2 and in the assay with ANKK1 was 0% each time. Moreover, the “%Inh” value in the assay on ARK5 and with ASK1 was 0% throughout.

On to `COc1ccc(Nc2nccc(NCCNC(=O)c3cc4ccccc4s3)n2)cc1` [GSK1379896], for which the “%Inh” value with AAK1 is given as 7%; in the assay on ABL1-nonphosphorylated it was 0%; in the assay with ABL1-phosphorylated, 0%; in the assay with ABL2, 9%; in the assay on ACVR1B, 0%; in the assay with ACVR1 it was 0%. In addition, the “%Inh” value was found to be 0% in the assay on ACVR2A; 0% in the assay with ACVR2B; 0% with ACVRL1; 10% in the assay with ADCK3; 29% with ADCK4; 0% in the assay on AKT1. Moreover, the “%Inh” value in the assay with AKT2 (setting [1]) is listed as 0%; in the assay on AKT3, 0%; in the assay on ALK it was 6%; with AMPK-alpha1 it was 0%; in the assay on AMPK-alpha2, 0%; in the assay with ANKK1, 6%. In addition, the entries for the “%Inh” value with ARK5 and in the assay with ASK1 were 3% and 0%, respectively.

Consider `O=C(Nc1cccc(Oc2ccc3nc(NC(=O)C4CC4)cn3n2)c1)c1ccccc1C(F)(F)F`, for which the “%Inh” value stood at 45% in the assay on AAK1; 100% in the assay with ABL1-nonphosphorylated; 90% in the assay with ABL1-phosphorylated; 79% in the assay on ABL2; 0% in the assay on ACVR1B; 0% in the assay on ACVR1. The “%Inh” value in the assay with ACVR2A is 16%; in the assay with ACVR2B, 34%; with ACVRL1, 0%; in the assay on ADCK3 it was 3%; with ADCK4, 12%; in the assay on AKT1, 0%. Also, the “%Inh” value in the assay with AKT2 (setting [1]) is 0%; in the assay on AKT3, 0%; with ALK, 22%; in the assay on AMPK-alpha1, 0%; in the assay on AMPK-alpha2, 3%; in the assay on ANKK1 it was 1%. For the same compound, the “%Inh” value in the assay on ARK5 and in the assay with ASK1 was 0% each time.

Turning to `Cn1cc(-c2ccc3c(c2)CCN3C(=O)Cc2cccc(F)c2)c2c(N)ncnc21` [GSK2603358], the “%Inh” value is recorded as 18% in the assay with AAK1; 58% with ABL1-nonphosphorylated; 41% in the assay with ABL1-phosphorylated; 35% in the assay with ABL2; 0% in the assay on ACVR1B; 0% in the assay with ACVR1. The “%Inh” value is recorded as 0% in the assay with ACVR2A; 69% in the assay with ACVR2B; 0% in the assay on ACVRL1; 2% in the assay with ADCK3; 35% in the assay on ADCK4; 0% with AKT1. The “%Inh” value was 9% with AKT2 (setting [1]); 0% in the assay on AKT3; 20% with ALK; 7% in the assay on AMPK-alpha1; 22% in the assay on AMPK-alpha2; 0% in the assay on ANKK1. Moreover, the “%Inh” value came to 17% in the assay on ARK5 and 11% with ASK1.

In the case of `COc1cc(Nc2nccc(-c3c(-c4cccc(NC(=O)c5c(F)cccc5F)c4)nn4ccccc34)n2)cc(OC)c1OC` [GSK323521], the “%Inh” value in the assay on AAK1 turned out to be 44%; in the assay with ABL1-nonphosphorylated, 52%; with ABL1-phosphorylated, 0%; with ABL2 it was 33%; in the assay on ACVR1B, 19%; in the assay with ACVR1 it was 0%. For the same compound, the “%Inh” value in the assay on ACVR2A is 7%; with ACVR2B, 15%; in the assay on ACVRL1 it was 25%; in the assay on ADCK3, 10%; with ADCK4, 0%; in the assay with AKT1 it was 8%. The “%Inh” value in the assay with AKT2 (setting [1]) is 0%; with AKT3 it was 5%; in the assay with ALK, 14%; in the assay with AMPK-alpha1, 20%; in the assay on AMPK-alpha2, 23%; in the assay with ANKK1, 13%. For the same compound, the “%Inh” value is 8% with ARK5 and 5% in the assay on ASK1.

For `CCn1c(-c2nonc2N)nc2c(C#CC(C)(C)O)ncc(OCCCCN)c21.O=C(O)C(F)(F)F.O=C(O)C(F)(F)F` [GSK507274], the “%Inh” value was 41% in the assay with AAK1; 0% in the assay with ABL1-nonphosphorylated; 4% with ABL1-phosphorylated; 11% with ABL2; 0% in the assay with ACVR1B; 3% in the assay with ACVR1. The “%Inh” value turned out to be 7% in the assay on ACVR2A; 0% in the assay with ACVR2B; 0% with ACVRL1; 26% with ADCK3; 13% in the assay with ADCK4; 93.5% in the assay with AKT1. In addition, the “%Inh” value is given as 99.1% in the assay with AKT2 (1 µM); 72% in the assay with AKT3; 28% with ALK; 1% in the assay with AMPK-alpha1; 0% in the assay with AMPK-alpha2; 0% in the assay on ANKK1. Further, the “%Inh” value in the assay on ARK5 is on record as 50%; in the assay on ASK1 it was 0%.

In the case of `Nc1ncc(-c2ccc3nccc(-c4ccncc4)c3c2)cc1S(=O)(=O)N1CCOCC1` [GSK1627798], the “%Inh” value is given as 18% in the assay with AAK1; 0% with ABL1-nonphosphorylated; 0% in the assay on ABL1-phosphorylated; 13% in the assay with ABL2; 0% in the assay on ACVR1B; 0% in the assay with ACVR1. Moreover, the “%Inh” value in the assay on ACVR2A was 0%; with ACVR2B it was 0%; in the assay on ACVRL1 it was 0%; in the assay on ADCK3 it was 49%; in the assay with ADCK4, 24%; in the assay with AKT1, 0%. In addition, the “%Inh” value in the assay with AKT2 (setting [1]) was found to be 12%; with AKT3, 0%; with ALK, 30%; in the assay on AMPK-alpha1, 0%; with AMPK-alpha2 it was 0%; with ANKK1, 5%. Besides, the “%Inh” value in the assay on ARK5 and with ASK1 was 0% each time.

In the case of `O=C(Nc1ccccc1F)NC1CCN(c2ccnc(Nc3ccc(F)cc3)n2)CC1` [GSK1379800], the “%Inh” value worked out at 17% with AAK1; 0% in the assay with ABL1-nonphosphorylated; 0% in the assay with ABL1-phosphorylated; 12% in the assay with ABL2; 0% in the assay with ACVR1B; 6% in the assay with ACVR1. For the same compound, the “%Inh” value with ACVR2A stood at 0%; in the assay on ACVR2B, 0%; in the assay on ACVRL1 it was 0%; in the assay on ADCK3, 1%; with ADCK4 it was 64%; with AKT1, 0%. Moreover, the “%Inh” value with AKT2 (setting [1]) was 11%; in the assay on AKT3, 0%; with ALK it was 17%; with AMPK-alpha1, 14%; in the assay on AMPK-alpha2, 0%; with ANKK1 it was 1%. Besides, the “%Inh” value in the assay on ARK5 was determined as 0%; in the assay on ASK1, 4%.

With `Cl.Cl.NCC(NCc1ccc(-c2ccnc3[nH]ccc23)s1)c1ccccc1` (stereo not drawn) [GSK1321565], the “%Inh” value in the assay on AAK1 is 67%; in the assay on ABL1-nonphosphorylated, 0%; in the assay with ABL1-phosphorylated, 0%; with ABL2, 1%; in the assay with ACVR1B it was 0%; in the assay with ACVR1 it was 18%. Besides, the “%Inh” value with ACVR2A worked out at 0%; in the assay on ACVR2B, 0%; in the assay with ACVRL1, 0%; in the assay on ADCK3 it was 25%; in the assay with ADCK4, 44%; in the assay with AKT1 it was 71%. Also, the “%Inh” value with AKT2 (setting [1]) stood at 25%; with AKT3 it was 71%; with ALK, 64%; in the assay on AMPK-alpha1 it was 45%; in the assay with AMPK-alpha2, 28%; in the assay on ANKK1 it was 22%. Besides, the “%Inh” value is on record as 82% in the assay on ARK5 and 16% in the assay with ASK1.
